The inhibition is the drop in the measured response relative to a control, in per cent.

Among the data in ChEMBL document CHEMBL1961873, “Compounds: GSK PKIS; Assays: Nanosyn kinase panel” (2012) are inhibition values, retold here.

In assay [1] the target is Ribosomal protein S6 kinase alpha-6 (Homo sapiens) (UniProt Q9UK32). To be noted: at 1 µM.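 Further: each value is a mean inhibition of RSK4 from a GSK PKIS panel screen.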
In assay [2] the target is T1, Serine/threonine-protein kinase Sgk1 (Homo sapiens) (UniProt O00141).
T1 sequence (whole entry): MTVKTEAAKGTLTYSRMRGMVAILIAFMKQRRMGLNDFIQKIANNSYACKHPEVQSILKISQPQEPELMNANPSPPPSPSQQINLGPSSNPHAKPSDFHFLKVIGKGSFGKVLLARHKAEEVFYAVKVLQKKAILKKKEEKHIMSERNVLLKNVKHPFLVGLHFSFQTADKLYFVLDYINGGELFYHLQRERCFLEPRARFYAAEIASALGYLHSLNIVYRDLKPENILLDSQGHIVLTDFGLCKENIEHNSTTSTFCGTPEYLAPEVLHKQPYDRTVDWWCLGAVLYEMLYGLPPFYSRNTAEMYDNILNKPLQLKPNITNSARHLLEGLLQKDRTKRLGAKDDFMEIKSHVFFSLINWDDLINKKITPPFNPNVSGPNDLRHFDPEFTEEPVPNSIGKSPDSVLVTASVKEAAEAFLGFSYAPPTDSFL
Particulars: at 0.1 µM.

Assay [3] deals with T1, Serine/threonine-protein kinase Sgk1 (Homo sapiens). Particulars: at 1 µM.
Assay [4] has as its target T2, Serine/threonine-protein kinase Sgk2 (Homo sapiens) (UniProt Q9HBY8).
T2 sequence (whole entry): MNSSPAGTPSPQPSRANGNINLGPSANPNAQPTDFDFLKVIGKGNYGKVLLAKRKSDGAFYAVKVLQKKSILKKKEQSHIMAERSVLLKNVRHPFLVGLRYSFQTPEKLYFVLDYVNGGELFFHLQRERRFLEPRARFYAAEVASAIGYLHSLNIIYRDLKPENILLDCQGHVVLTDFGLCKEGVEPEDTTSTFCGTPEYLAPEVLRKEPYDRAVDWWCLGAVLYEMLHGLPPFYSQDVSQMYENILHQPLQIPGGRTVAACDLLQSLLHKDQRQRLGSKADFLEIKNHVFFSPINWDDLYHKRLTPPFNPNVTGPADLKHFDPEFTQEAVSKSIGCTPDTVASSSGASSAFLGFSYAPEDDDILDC
Particulars: at 0.1 µM.

For assay [5], the target named is T2, Serine/threonine-protein kinase Sgk2 (Homo sapiens). To be noted: at 1 µM.
The target in assay [6] is T3, Serine/threonine-protein kinase Sgk3 (Homo sapiens) (UniProt Q96BR1).
T3 sequence (whole entry): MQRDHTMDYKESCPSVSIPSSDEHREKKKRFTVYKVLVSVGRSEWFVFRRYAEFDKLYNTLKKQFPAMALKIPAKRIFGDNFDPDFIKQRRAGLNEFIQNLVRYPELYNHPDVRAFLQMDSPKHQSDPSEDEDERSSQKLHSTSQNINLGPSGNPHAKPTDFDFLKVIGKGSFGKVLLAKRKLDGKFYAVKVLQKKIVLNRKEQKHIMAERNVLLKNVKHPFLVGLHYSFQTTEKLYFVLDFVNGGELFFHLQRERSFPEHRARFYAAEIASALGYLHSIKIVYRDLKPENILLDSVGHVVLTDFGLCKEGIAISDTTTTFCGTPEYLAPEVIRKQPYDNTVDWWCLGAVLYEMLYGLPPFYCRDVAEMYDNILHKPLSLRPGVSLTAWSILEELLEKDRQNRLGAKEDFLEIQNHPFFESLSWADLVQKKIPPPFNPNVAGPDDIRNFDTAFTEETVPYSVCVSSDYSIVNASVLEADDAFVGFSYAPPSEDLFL
Particulars: at 0.1 µM.

Assay [7] concerns the target T3, Serine/threonine-protein kinase Sgk3 (Homo sapiens). To be noted: at 1 µM.
The target in assay [8] is 5'-AMP-activated protein kinase catalytic subunit alpha-1 (Homo sapiens) (UniProt Q13131). Particulars: at 0.1 µM.
Chain of 5'-AMP-activated protein kinase catalytic subunit alpha-1 (Homo sapiens) (Q13131 whole entry, looked up): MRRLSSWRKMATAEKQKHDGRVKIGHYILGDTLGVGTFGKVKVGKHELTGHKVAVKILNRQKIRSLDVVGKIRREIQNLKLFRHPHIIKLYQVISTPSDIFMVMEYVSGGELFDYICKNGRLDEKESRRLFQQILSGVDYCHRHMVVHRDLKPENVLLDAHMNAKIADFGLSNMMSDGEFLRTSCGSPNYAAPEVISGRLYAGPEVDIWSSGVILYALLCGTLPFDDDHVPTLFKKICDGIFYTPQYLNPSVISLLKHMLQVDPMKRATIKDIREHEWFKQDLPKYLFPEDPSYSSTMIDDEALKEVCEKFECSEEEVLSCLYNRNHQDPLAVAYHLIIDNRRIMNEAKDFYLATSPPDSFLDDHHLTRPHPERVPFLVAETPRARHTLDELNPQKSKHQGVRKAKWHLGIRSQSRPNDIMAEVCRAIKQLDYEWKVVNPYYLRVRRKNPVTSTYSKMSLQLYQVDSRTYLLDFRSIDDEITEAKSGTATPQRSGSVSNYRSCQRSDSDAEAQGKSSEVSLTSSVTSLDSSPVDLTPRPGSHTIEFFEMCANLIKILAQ
Assay [9] has the same target. Particulars: at 1 µM.
In assay [10] the target is 5'-AMP-activated protein kinase catalytic subunit alpha-2 (Homo sapiens) (UniProt P54646). Particulars: at 0.1 µM.
Chain of 5'-AMP-activated protein kinase catalytic subunit alpha-2 (Homo sapiens) (P54646 whole entry, looked up): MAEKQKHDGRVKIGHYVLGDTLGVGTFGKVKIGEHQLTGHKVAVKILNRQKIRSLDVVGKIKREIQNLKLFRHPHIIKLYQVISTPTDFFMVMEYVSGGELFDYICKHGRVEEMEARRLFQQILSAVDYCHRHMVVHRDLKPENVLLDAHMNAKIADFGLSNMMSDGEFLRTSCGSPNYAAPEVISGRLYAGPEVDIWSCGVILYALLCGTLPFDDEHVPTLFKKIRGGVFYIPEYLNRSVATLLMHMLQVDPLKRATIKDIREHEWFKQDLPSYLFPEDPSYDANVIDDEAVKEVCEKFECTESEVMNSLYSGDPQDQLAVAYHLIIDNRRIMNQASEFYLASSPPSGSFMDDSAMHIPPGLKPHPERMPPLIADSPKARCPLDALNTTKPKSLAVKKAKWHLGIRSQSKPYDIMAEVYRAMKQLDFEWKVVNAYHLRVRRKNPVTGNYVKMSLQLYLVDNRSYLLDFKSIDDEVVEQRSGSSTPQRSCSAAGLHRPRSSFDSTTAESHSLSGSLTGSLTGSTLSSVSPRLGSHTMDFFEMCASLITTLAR
Assay [11] has the same target. Particulars: at 1 µM.
In assay [12] the target is T4, NUAK family SNF1-like kinase 1 (Homo sapiens) (UniProt O60285).
T4 sequence (whole entry): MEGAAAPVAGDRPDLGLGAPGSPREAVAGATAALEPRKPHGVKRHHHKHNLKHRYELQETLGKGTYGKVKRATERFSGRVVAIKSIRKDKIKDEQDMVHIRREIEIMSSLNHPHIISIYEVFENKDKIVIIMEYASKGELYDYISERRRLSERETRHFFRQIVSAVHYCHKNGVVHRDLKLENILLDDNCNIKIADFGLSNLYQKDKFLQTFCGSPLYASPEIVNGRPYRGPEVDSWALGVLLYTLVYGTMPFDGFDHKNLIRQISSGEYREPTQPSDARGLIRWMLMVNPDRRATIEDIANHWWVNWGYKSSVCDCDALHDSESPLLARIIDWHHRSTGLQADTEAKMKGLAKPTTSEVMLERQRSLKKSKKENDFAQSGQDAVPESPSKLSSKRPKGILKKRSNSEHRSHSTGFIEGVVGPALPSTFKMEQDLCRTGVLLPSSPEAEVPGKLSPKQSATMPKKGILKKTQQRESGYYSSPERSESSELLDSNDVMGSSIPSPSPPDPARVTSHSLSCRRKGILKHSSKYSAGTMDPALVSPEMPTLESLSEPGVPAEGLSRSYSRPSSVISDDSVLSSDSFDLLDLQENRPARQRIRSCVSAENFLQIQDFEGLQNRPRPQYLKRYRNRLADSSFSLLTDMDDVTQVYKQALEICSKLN
To be noted: at 0.1 µM.

Assay [13] deals with T4, NUAK family SNF1-like kinase 1 (Homo sapiens). Particulars: at 1 µM.
Assay [14] addresses T5, Serine/threonine-protein kinase BRSK1 (Homo sapiens) (UniProt Q8TDC3).
T5 sequence (whole entry): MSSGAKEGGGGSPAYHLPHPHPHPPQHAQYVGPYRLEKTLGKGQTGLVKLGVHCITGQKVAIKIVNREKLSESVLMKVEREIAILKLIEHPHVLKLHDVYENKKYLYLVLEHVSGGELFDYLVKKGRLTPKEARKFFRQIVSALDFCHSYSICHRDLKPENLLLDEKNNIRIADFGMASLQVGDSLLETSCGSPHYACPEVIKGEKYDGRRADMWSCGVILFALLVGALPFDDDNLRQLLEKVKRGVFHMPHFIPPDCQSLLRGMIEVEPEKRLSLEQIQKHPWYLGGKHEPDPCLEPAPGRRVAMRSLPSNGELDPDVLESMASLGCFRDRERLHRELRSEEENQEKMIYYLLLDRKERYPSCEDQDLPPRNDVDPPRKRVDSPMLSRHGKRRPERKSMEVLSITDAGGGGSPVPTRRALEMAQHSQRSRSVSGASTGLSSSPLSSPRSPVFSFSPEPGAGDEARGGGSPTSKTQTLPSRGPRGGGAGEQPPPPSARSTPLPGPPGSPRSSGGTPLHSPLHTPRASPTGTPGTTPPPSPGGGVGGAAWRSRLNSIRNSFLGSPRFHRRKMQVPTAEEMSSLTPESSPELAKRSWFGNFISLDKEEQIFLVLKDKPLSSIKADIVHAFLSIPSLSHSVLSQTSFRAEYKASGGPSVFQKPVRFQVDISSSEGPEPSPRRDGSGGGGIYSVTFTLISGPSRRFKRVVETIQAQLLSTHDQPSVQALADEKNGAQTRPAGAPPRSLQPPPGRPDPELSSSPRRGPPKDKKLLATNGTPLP
Particulars: at 0.1 µM.

Assay [15] addresses T5, Serine/threonine-protein kinase BRSK1 (Homo sapiens). To be noted: at 1 µM.
The target in assay [16] is T6, Serine/threonine-protein kinase BRSK2 (Homo sapiens) (UniProt Q8IWQ3).
T6 sequence (whole entry): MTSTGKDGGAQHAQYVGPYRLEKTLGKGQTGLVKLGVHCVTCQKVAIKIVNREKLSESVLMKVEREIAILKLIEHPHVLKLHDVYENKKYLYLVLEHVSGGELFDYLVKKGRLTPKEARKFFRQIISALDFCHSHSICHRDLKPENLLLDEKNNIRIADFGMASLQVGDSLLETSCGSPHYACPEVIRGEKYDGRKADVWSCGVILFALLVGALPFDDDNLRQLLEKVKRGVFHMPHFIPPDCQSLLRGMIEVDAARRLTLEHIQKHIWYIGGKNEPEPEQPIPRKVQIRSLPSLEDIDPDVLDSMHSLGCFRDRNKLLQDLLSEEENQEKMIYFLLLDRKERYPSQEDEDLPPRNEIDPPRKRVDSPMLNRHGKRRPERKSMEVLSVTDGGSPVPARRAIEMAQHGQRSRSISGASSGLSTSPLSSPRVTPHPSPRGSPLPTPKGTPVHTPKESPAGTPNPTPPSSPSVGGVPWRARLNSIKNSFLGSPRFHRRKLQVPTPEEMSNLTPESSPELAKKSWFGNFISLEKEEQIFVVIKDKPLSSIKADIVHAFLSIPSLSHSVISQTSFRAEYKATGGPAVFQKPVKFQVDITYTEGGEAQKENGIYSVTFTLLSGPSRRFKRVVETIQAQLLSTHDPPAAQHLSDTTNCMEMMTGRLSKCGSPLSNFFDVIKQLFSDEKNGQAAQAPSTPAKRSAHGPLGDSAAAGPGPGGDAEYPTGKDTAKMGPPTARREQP
Particulars: at 0.1 µM.

Assay [17] deals with T6, Serine/threonine-protein kinase BRSK2 (Homo sapiens). To be noted: at 1 µM.
Assay [18] concerns the target Calcium/calmodulin-dependent protein kinase type 1D (Homo sapiens) (UniProt Q8IU85). Particulars: at 0.1 µM.
Assay [19] shares this target. Particulars: at 1 µM.
In assay [20] the target is Calcium/calmodulin-dependent protein kinase type II subunit alpha (Homo sapiens) (UniProt Q9UQM7). To be noted: at 0.1 µM.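 Further: reported values are averages (mean inhibition of CAMK2A).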
Chain of Calcium/calmodulin-dependent protein kinase type II subunit alpha (Homo sapiens) (Q9UQM7 whole entry): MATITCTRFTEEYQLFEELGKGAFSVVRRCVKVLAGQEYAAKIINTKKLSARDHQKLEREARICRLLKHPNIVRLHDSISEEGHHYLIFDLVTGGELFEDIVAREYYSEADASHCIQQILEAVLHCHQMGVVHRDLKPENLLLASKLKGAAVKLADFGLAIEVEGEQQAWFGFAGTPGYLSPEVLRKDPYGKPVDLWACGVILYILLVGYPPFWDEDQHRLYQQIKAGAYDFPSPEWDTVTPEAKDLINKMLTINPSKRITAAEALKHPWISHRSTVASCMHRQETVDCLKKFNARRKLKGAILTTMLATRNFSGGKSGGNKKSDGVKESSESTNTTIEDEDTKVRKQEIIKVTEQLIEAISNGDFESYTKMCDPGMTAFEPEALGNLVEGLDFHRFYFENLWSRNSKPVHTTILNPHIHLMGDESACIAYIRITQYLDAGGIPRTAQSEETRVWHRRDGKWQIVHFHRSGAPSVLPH

Chain of Ribosomal protein S6 kinase alpha-6 (Homo sapiens) (Q9UK32 whole entry): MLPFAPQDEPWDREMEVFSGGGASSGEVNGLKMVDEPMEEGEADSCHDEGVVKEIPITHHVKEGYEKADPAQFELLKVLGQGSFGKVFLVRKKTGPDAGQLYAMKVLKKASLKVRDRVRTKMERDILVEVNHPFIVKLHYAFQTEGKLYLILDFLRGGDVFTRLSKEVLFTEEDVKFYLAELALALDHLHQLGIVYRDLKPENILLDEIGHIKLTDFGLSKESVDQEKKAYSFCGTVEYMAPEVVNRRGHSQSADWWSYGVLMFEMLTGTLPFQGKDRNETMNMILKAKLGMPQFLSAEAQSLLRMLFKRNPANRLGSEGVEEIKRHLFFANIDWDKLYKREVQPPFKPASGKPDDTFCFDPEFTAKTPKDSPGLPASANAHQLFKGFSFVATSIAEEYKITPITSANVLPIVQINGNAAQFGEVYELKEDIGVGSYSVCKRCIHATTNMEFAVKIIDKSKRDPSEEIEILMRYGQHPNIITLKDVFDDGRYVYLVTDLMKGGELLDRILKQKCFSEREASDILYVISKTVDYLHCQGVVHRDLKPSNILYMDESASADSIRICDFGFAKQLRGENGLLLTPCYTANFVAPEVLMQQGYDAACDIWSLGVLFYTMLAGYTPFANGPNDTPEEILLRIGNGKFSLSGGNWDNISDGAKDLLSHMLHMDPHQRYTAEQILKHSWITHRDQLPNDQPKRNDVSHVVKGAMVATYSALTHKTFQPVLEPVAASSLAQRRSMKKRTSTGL
Chain of Calcium/calmodulin-dependent protein kinase type 1D (Homo sapiens) (Q8IU85 whole entry, looked up): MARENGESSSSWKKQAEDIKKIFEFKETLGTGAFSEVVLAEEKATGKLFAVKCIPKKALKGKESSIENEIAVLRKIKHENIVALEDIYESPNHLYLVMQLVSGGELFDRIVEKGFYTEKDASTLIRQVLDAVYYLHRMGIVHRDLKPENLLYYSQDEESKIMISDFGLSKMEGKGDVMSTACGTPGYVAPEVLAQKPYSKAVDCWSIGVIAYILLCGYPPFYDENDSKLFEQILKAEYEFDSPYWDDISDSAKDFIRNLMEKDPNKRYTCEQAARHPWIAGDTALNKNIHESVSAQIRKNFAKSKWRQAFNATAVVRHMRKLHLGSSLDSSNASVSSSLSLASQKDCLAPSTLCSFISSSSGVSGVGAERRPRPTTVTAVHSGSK

With `C[C@@H](Oc1cc(-n2cnc3ccc(OC[C@@H](O)CO)cc32)sc1C(N)=O)c1ccccc1Cl`, the inhibition in assay [1] is 12.7%; in assay [2] it was 1.2%; in assay [3], 0.68%; in assay [4], 1.68%; in [5], 2.9%; in assay [6], -1.63%. Also, the inhibition in assay [7] amounted to 0.55%; in assay [8], 0.18%; in [9], 5.73%; in [10], 0.26%; in [11], 2.08%; in assay [12] it was 6.98%. The inhibition in assay [13] is 39.1%; in assay [14], 15.7%; in assay [15], 55.8%; in [16], 24.2%; in [17], 68.3%; in [18], -0.01%. The inhibition is 0.92% in assay [19] and -2.71% in [20].

On to `NS(=O)(=O)c1ccc(Nc2cc(-c3cccc(O)c3)n[nH]2)cc1`, for which the inhibition in assay [1] is 4.67%; in assay [2], 6.76%; in assay [3] it was 4.48%; in assay [4] it was 2.52%; in assay [5] it was 1.36%; in assay [6] it was 6.64%. Besides, the inhibition in [7] was found to be 2.75%; in assay [8], 5.36%; in [9] it was 11.1%; in [10] it was 5.11%; in [11], 9.57%; in assay [12], 5.05%. In addition, the inhibition turned out to be 13.9% in [13]; 3.55% in assay [14]; 4.52% in assay [15]; 3.59% in assay [16]; 7.4% in [17]; 1.05% in [18]. Further, the inhibition is 0.76% in [19] and 4.18% in [20].

Consider `NC(=O)c1sc(-n2cnc3ccccc32)cc1OCc1ccccc1Br`, for which the inhibition in assay [1] is 5.17%; in assay [2] it was 2.26%; in [3], 2.46%; in assay [4], 4.32%; in assay [5], 4.07%; in assay [6] it was 1.99%. For the same compound, the inhibition came to 2.42% in assay [7]; 2.42% in assay [8]; 4.09% in assay [9]; 7.19% in assay [10]; 4.98% in [11]; 7.8% in assay [12]. In addition, the inhibition in [13] came to 29.1%; in assay [14], 3.67%; in [15], 8.3%; in assay [16] it was 3.06%; in [17], 17.1%; in assay [18], 0.13%. Besides, the inhibition in assay [19] stood at 2.21%; in assay [20] it was 1.7%.
